Screening data deposited in PubChem BioAssay by National Center for Advancing Translational Sciences (NCATS).
JMJD2A Tudor inh = qHTS Assay for Inhibitors of JMJD2A-Tudor Domain; Potency, µM (doses to about 114 µM), inactives show at the highest dose activity change, negative = inhibition, actives largely listed as inhibitors; Lysine-specific demethylase 4A (Homo sapiens), O75164; AlphaScreen JMJD2A-Tudor / H3K4me3 peptide binding; AID 504339, 2011; 390,000 compounds, 4.4% hits; also: % is scaled to controls: 0 for no effect and ±100 for the full control effect; nearly all actives have a fitted effect of over 50% in size
HP1b binding inh = HTS for Inhibitors of HP1-beta Chromodomain Interactions with Methylated Histone Tails; Chromobox protein homolog 1 (Homo sapiens), P83916; AlphaScreen HP1-beta / biotin-H3K9me3 peptide binding; Potency, µM (doses to about 114 µM), for inactives: at the top dose activity change, negative = inhibition, actives largely listed as inhibitors; 390,000 compounds, 0.56% hits; also: nearly all actives have a fitted effect of over 70% in size
Target sequence (P83916 whole entry, looked up): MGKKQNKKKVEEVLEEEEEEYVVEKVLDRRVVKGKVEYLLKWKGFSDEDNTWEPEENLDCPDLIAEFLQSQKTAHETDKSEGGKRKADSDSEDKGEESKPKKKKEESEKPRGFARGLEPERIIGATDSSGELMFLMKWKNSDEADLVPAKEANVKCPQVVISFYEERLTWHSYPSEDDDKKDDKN
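AlphaScreen: HP1-beta (50 nM) preformed 30 min with biotin-H3(1-18)K9me3 peptide (50 nM) in PBS pH 7.4, 0.01% Tween-20. Compound added for 30 min at RT, then streptavidin donor/nickel chelate acceptor beads (10 ug/mL) for 30 min.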
G9a inh = qHTS Assay for Inhibitors of Histone Lysine Methyltransferase G9a; Histone-lysine N-methyltransferase EHMT2 (Homo sapiens), Q96KQ7; 350,000 compounds, 8.8% hits; G9a H3K9 monomethylation, AlphaScreen, 2 h; Potency, µM (top dose mostly 102 µM), for inactives: top-dose activity, negative = inhibition, hits mostly inhibitors; AID 504332, 2011; also: % is scaled to controls: 0 for no effect and ±100 for the full control effect; nearly all actives have a fitted effect of over 75% in size
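Enzyme 20 nM + cpd, 15 min RT; add b-H3K9 pep 500 nM / SAM 20 uM; 2 h RT; anti-H3K9me1 Ab 0.5 ug/mL + SA donor / anti-rabbit acceptor beads 20 ug/mL each, 10 min; AlphaScreen read.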
BAZ2B inh = qHTS Assay for Inhibitors of BAZ2B. AlphaScreen BAZ2B-H3K14Ac peptide displacement. AID 504333, 2011. Potency, µM (top dose mostly 114 µM), for the others: at the highest dose activity change, negative = inhibition, hits mostly inhibitors. 360,000 compounds, 4.4% hits. Bromodomain adjacent to zinc finger domain protein 2B (Homo sapiens), Q9UIF8; also: % is scaled to controls: 0 for no effect and ±100 for the full control effect; nearly all actives have a fitted effect of over 60% in size
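Inhibition is scored as reduced AlphaScreen emission. The BAZ2B/b-H3(5-23)K14Ac complex (50 nM each) in PBS pH 7.4, 0.01% Tween-20 meets compound (up to 110 uM) for 30 min at RT before bead addition.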
VDR inh = Inhibitors of the vitamin D receptor (VDR): qHTS. Vitamin D3 receptor (Homo sapiens), P11473. VDR-SRC2-3 peptide fluorescence polarization, 2 h. Potency, µM, inactives show max response, negative = inhibition, usual class: inhibitors. 400,000 compounds, 0.93% hits. AID 504847, 2011; also: % is scaled to controls: 0 for no effect and ±100 for the full control effect
Target sequence (P11473 whole entry, looked up): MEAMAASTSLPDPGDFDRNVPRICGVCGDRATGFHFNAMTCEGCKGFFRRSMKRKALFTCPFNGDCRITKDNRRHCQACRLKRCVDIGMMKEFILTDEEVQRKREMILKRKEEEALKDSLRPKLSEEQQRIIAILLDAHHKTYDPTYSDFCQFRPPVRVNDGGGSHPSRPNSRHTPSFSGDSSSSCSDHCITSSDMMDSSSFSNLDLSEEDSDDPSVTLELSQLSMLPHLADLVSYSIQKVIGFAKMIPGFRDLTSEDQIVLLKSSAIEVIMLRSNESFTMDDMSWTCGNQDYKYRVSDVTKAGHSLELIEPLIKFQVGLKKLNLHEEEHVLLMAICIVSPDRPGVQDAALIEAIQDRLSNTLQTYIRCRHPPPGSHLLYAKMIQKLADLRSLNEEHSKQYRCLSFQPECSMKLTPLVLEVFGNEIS
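After 23 nl compound addition and a short centrifugation, plates sat for 2 hours at ambient temperature; polarization of fluorescence then indicated loss of VDR binding to peptide SRC2-3.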
PLK1 PBD inh = qHTS for Inhibitors of PLK1-PDB (polo-like kinase 1 - polo-box domain): Primary Screen; 360,000 compounds, 2.8% hits; AID 720504, 2013; Potency, µM, for the others: max response, negative = inhibition, hits mostly inhibitors; Serine/threonine-protein kinase PLK1 (Homo sapiens), P53350; Plk1 PBD binding of FITC phosphopeptide, fluorescence polarization; also: series mostly up to about 57 µM; % is scaled to controls: 0 for no effect and ±100 for the full control effect; nearly all actives have a fitted effect of over 65% in size
* marks the source's active call; other numbers are inactive results; u = inconclusive; x = no result given; ! = not active in a repeat; [ ] = dose if it differs, or a comment. The list is not random: actives were taken first. Their share in the collection is about 11%. Calls follow the shape of the dose curve; as a rule, active = well fitted curve in the direction sought with a large enough effect; inconclusive = small, poorly fitted or top-dose-only effect, or another doubt; inactive = no such curve, though single readings can be large; an effect the other way counts as inactive or inconclusive. Potency is read from the fitted curve at half-maximal effect.

SMILES	JMJD2A Tudor inh	HP1b binding inh	G9a inh	BAZ2B inh	VDR inh	PLK1 PBD inh
Cc1ccc(S(=O)(=O)NNC(=O)c2ccc(O)cc2)cc1	2.0%	21.9%	u	-18.0%	-12.4%	3.5%
O=C1C2C(C(=O)N1/N=C/c1cc([N+](=O)[O-])ccc1O)C1C=CC2C12CC2 (stereo unspecified)	-13.1%	19.6%	5.1%	2.6%	3.1%	-6.5%
O=C(CSc1nc(-c2ccccc2Cl)ns1)c1ccc(Cl)cc1	75.0%	160.7%	96.1%	51.0%	-11.7%	-4.7%
Cc1cc(S(=O)(=O)Nc2nc(CN3CCOCC3)nc3sc4c(c23)CCCC4)ccc1F	-5.3%	35.3%	u	-2.7%	4.2%	-10.6%
COC(=O)c1cn(C(=O)c2ccc3c(c2)OCO3)c2ccccc12	x	x	x	x	x	-6.2%
COc1cc2c(cc1OC)n(Cc1cccc(C(F)(F)F)c1)c(=O)n1nc(-c3ccccc3)nc21	-10.2%	32.8%	-25.8%[59 µM]	-4.4%	7.0%	x
CC1CCc2noc(NC(=O)c3ccccc3[N+](=O)[O-])c2C1 (stereo unspecified)	u	-13.8%	15.8µM*	u	1.8%	x
C#CCOCCOCCOCCNc1nc(N2CCN(C(=O)Cn3cc(CCO)nn3)CC2)nc(N2CCN(C(=O)[C@H]([C@@H](C)CC)n3cc(CCCN=C(N)N)nn3)CC2)n1	-14.0%	32.5%	x	x	-15.3%	1.5%
CCCN(C(=O)COC(=O)CSc1ccc([N+](=O)[O-])cc1)C1CCS(=O)(=O)C1 (stereo unspecified)	56.2µM*	u	21.7%[12.7 µM]	-3.0%	89.1µM*	10.6µM*
CCn1c(=S)sc2c(=O)[nH]c(C)nc21	-8.3%	14.6%	-9.4%[59 µM]	-5.4%	-7.3%	-13.2%
O=C(NCCC1=CCCCC1)c1ccc2c(c1)N(Cc1cccc(Cl)c1)C(=O)c1ccccc1S2=O (stereo unspecified)	-2.9%	4.5%	-34.4%[59 µM]	2.2%	-1.9%	x
N#Cc1ccc[n+](CC(=O)c2ccc(Cl)cc2)c1	-17.0%	36.1%	79.4µM*	-31.5%	-2.8%	-15.4%
O=[N+]([O-])c1cc(/C=N\Nc2nccs2)ccc1O	x	x	-6.1%[2.33 µM]	3.98µM*	x	x
O=C(NCCC(=O)N1CCN(c2ccccc2O)CC1)c1ccc(Cl)cc1	-17.9%	7.6%	50.1µM*	-4.8%	-22.1%	-1.7%
O=C1CN(C(=O)COC(=O)/C=C/c2ccco2)c2ccccc2N1	-11.7%	0.8%	44.7µM*	u	-8.8%	8.6%
COc1ccc(C(=O)Nc2cccc(OCc3cc(=O)n4c5c(sc4n3)CCCC5)c2)cc1	-12.9%	14.6%	10.6%[59 µM]	-1.5%	4.2%	x
Cc1cccc(CNc2ncnc3ccc(-c4ccoc4)cc23)c1	-32.4%	12.2%	7.4%[12.7 µM]	-28.6%	20µM*!	x
Cc1cc(SCC(=O)O)nc2ccccc12	-7.1%	6.3%	11.3%	22.7%	2.2%	-4.9%
CN1CCc2c(sc3c2c(=O)n(-c2ccccc2)c2n[nH]c(=S)n32)C1	39.8µM*	34.1%	5.01µM*	-4.5%	-1.3%	-13.7%
COc1ccc2c(c1)OCC(Cc1ccc(OC)c(O)c1)C2=O (stereo unspecified)	x	x	-3.6%[2.33 µM]	x	1.0%	x
COc1ccc(CNc2ncnc3ccc(-c4ccc(C(=O)N(C)C)cc4)cc23)c(OC)c1	x	x	-8.2%[0.501 µM]	x	-6.3%	x
COc1ccccc1N1CCN(C(=O)c2ccc3c(c2)N(Cc2cc(C)ccc2C)C(=O)c2ccccc2S3(=O)=O)CC1	-27.9%	12.3%	-39.5%[59 µM]	u	-1.1%	x
CCN1C(=O)/C(=C\C=C2/C=CC=CN2CC)SC1=S	u	39.8µM*	10µM*	22.4µM*	u	12.3%
Cc1sc2ncnc(SCC(=O)c3ccc(O)cc3O)c2c1C	1.5%[11.4 µM]	56.6%	u	-35.0%	-2.7%	-18.6%
O=C1/C(=C\c2ccc(-c3ccccc3Cl)o2)SC(=S)N1CC1CCCO1 (stereo unspecified)	u	u	u	u	-8.2%	u
SMILES	JMJD2A Tudor inh	HP1b binding inh	G9a inh	BAZ2B inh	VDR inh	PLK1 PBD inh
Cc1ccccc1-n1nc2c(c1NC(=O)c1ccc(Br)o1)CSC2	u	-5.0%	44.7µM*	-37.0%	-1.3%	-27.2%
Cc1ccc(CN(Cc2ccco2)C(=O)COc2c(C)cc(C)cc2C)cc1	12.2%	42.4%	37.6%[59 µM]	33.5%	-4.9%	x
COc1ccccc1NS(=O)(=O)c1cc(NC(=O)c2cccc(S(=O)(=O)N(C)C)c2)ccc1N1CCOCC1	-20.9%	41.1%	17.8µM*	3.5%	-1.9%	-15.7%
COc1ccc(Cl)cc1CNCCSc1nnnn1-c1ccccc1	3.0%	93.6%	-4.0%[59 µM]	1.3%	7.3%	x
O=S(=O)(NCc1ccccn1)c1cc(Cl)ccc1Cl	-6.9%	22.2%	79.4µM*	-7.3%	-3.5%	0.5%
COc1ccccc1NS(=O)(=O)c1cc(NC(=O)C2CCCC2)ccc1N1CCOCC1	u	u	8.91µM*	-27.5%	u	15µM*
OC(CNCCc1ccc(Cl)cc1)COCc1ccco1 (stereo unspecified)	7.08µM*	u	22.4µM*	u	-2.7%	-5.1%
COc1ccc(CCN(C)C/C=C/c2ccccc2)cc1OC	28.2µM*	u	50.1µM*	u	-14.4%	-0.7%
COc1cccc(NC(=O)CN(C)C(=O)c2ccc3c(c2)CC(c2ccccc2)OC3=O)c1 (stereo unspecified)	89.1µM*	-4.0%	18.4%[2.33 µM]	u	-5.3%	-5.6%
O=c1[nH]cnc2c1ncn2-c1ccc(Cl)cc1	-13.2%	9.6%	x	x	-10.3%	-9.9%
Cc1nc(NC(=O)c2ccccc2)sc1-c1csc(Nc2cccc(F)c2)n1	x	x	44.7µM*	u	x	x
COc1ccc(NC(=O)CSc2nnc3c(n2)[nH]c2ccc(S(=O)(=O)N(C)C)cc23)c(OC)c1	-32.7%	3.0%	x	x	5.8%	x
Cc1cccc2sc(NNC(=O)c3ccc(S(=O)(=O)N4CCc5ccccc5C4)cc3)nc12	8.91µM*	-14.8%	39.8µM*	3.98µM*	-5.6%	-12.5%
COc1ccccc1/C=C/c1nc(C#N)c(NC2CCCCC2)o1	17.6%	-0.1%	-9.3%[59 µM]	-9.1%	17.5%	x
CCN1C(=O)/C(=C2\SC(=S)N(NC(=O)c3cccnc3)C2=O)c2ccccc21	u	-14.5%	39.8µM*	u	6.4%	-1.6%
CCN(CC)C(c1ccc(F)cc1)c1nnnn1C1CCCCC1 (stereo unspecified)	7.4%	31.6%	89.1µM*	-30.6%	4.6%	-4.5%
Cc1cc(C(=O)NNC(=O)CCCCC(=O)NNC(=O)c2cc(C)[nH]n2)n[nH]1	-15.3%	26.0%	3.98µM*	7.3%	-5.1%	-4.4%
C=CC[C@@H]1Cc2c(Br)ccc(Br)c2[C@@H](CC=C)N1	32.1%	117.3%	65.7%[59 µM]	76.0%	-8.3%	-8.8%
Cc1cc(C(=O)CN2C(=O)NC(C)(c3cccc(Br)c3)C2=O)c(C)n1Cc1ccco1 (stereo unspecified)	-30.9%	-15.8%	50.1µM*	-3.1%	8.9%	4.3%
